Among the data in PubChem BioAssay AID2113 (National Center for Advancing Translational Sciences (NCATS), 2009) are Potency values, retold here.

Results filed as inconclusive are left out. Entries that show only a call come without a potency. Active and inactive are the calls of the source. The call rests on the fitted dose curve; in most records, active means well fitted curve in either direction with a large enough effect; inconclusive means small, poorly fitted or top-dose-only effect; inactive means no such curve, though single readings can be large or run the other way.
Potency means the concentration at half of the fitted maximal effect.

This assay deals with Lysosomal alpha-glucosidase (Homo sapiens) (UniProt P10253). Briefly: Confirmation of Inhibitors and Activators of Human alpha-Glucosidase From Spleen Homogenate.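 On Potency: fluorescence of 4-methylumbelliferone released from a fluorogenic glucopyranoside substrate at pH 5.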 The conditions noted are these: alpha-glucosidase enzyme activity; series mostly up to 60.5 µM. In outline:
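Fluorogenic assay using human spleen homogenate (1 ug) as enzyme source with 1 mM 4-methylumbelliferyl-alpha-D-glucopyranoside, pH 5.0 citrate buffer, 40 min at 37 C. 4-MU read (Ex 365/Em 440) after NaOH/glycine stop; AC50 from Hill fits.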
Consider `CC1=C(C(=O)OC(C)C)C(c2cccc([N+](=O)[O-])c2)n2c(cc(=O)[nH]c2=S)N1` (stereo not given), for which the Potency result is “inactive”.

`O=c1oc2cc(O)ccc2cc1-c1nc2c(s1)CCc1ccccc1-2`: the Potency is 31.6 µM (active).

`CCCN1CNc2c(c(=O)[nH]c(=S)n2CCc2ccc(C)cc2C)C1`: the Potency is 39.8 µM (active).

Turning to `O=C(COc1ccc2ccccc2c1)N1CCN(C(=O)c2ccco2)CC1`, the Potency result was “inactive”.

Regarding `CCS(=O)(=O)N1Cc2ccccc2CC1C(=O)Nc1ccc(NC(C)=O)cc1` (stereo not given), the Potency result is “inactive”.

Turning to `CNC(=S)/N=C(\Nc1ccc(C)cc1)c1ccccc1`, the Potency result is “inactive”.

In the case of `Cn1c(N)c(S(=O)(=O)c2ccc(Br)cc2)c2nc3ccccc3nc21`, the Potency result is “inactive”.

As to `O=S(=O)(c1cccc(Cl)c1)N1CCOCC1`, the Potency entry was “inactive”.

Turning to `Clc1cc2c(cc1/C=C/c1ccc3ccccc3n1)OCO2`, the Potency entry is “inactive”.

For the molecule `CC(=O)c1ccc(N2CCN(C(=O)c3ccc4c(c3)CCC(=O)N4)CC2)cc1`, the Potency entry was “inactive”.

For `CN(C)N=C1c2cc(S(=O)(=O)N3CCOCC3)ccc2-c2ccc(S(=O)(=O)N3CCOCC3)cc21`, the Potency entry was “inactive”.

On to `C[C@@H](NC(=O)c1nc[nH]c1C(=O)N[C@@H](Cc1ccccc1)C(=O)OC(C)(C)C)c1ccccc1`, for which the Potency entry was “inactive”.

On to `CC1CCc2nc(-c3cc4ccc(O)cc4oc3=O)sc2C1` (stereo not given), for which the Potency entry was “inactive”.

Consider `CCCN1CNc2c(c(=O)[nH]c(=S)n2CCC(C)(C)C)C1`, for which the Potency result is “inactive”.

Turning to `CCCn1c(N)c(CC)c(=O)[nH]c1=O`, the Potency entry was “inactive”.

For `CC(=O)N1CCN(S(=O)(=O)c2ccc3c(c2)CC(=O)N3)CC1`, the Potency is 29.8 µM [inhibitor] (active).

Consider `CCCN1CNc2c(c(=O)[nH]c(=S)n2CCc2c(C)cccc2C)C1`, for which the Potency result is “inactive”.

For `CC(=O)c1ccc(N2CCN(S(=O)(=O)c3ccc4c(c3)C(Cl)(Cl)C(=O)N4)CC2)cc1`, the Potency is 32.6 µM [inhibitor] (active).

Take `Cc1cccc(-n2c(N)cc(=O)[nH]c2=S)c1`: the Potency result was “inactive”.

Turning to `Cc1nc(SCC(=O)N2CCN(c3ccccc3)CC2)c2oc3ccccc3c2n1`, the Potency entry was “inactive”.
